Experimental data reported in PubChem BioAssay (NCI).
This is part of a sample that, as a whole, favours compounds with a hit. Of some 83,000 tested, about 20% had one in any assay.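 Values shown are percent growth following 48 h exposure of cells in 96-well plates to a single concentration of compound; below 10 was considered active.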 Activity calls are given as the source filed them.

Experiments:
Experiment in all cases: NCI-60 one-dose screen, 48 h (100 = growth as untreated, 0 = no growth, -100 = all killed)
Conditions in all cases: 10 µM unless noted
HCT-15 colon = system: HCT-15 colon
HT29 colon = system: HT29 colon
SNB-75 CNS = system: SNB-75 CNS
SNB-19 CNS = system: SNB-19 CNS
U251 CNS = system: U251 CNS
PC-3 prostate = system: PC-3 prostate
SK-MEL-5 melanoma = system: SK-MEL-5 melanoma
UACC-62 melanoma = system: UACC-62 melanoma
LOX IMVI melanoma = system: LOX IMVI melanoma
SK-MEL-28 melanoma = system: SK-MEL-28 melanoma
EKVX NSCLC = system: EKVX NSCLC
SN12C renal = system: SN12C renal
UO-31 renal = system: UO-31 renal
TK-10 renal = system: TK-10 renal
ACHN renal = system: ACHN renal
CAKI-1 renal = system: CAKI-1 renal
CCRF-CEM leukemia = system: CCRF-CEM leukemia
MOLT-4 leukemia = system: MOLT-4 leukemia
A498 renal = system: A498 renal

Measured: growth

CC(C)(C)CC(C)(C)n1nnnc1C(Nc1nccs1)c1cc2cccc3ccc4cccc1c4c32 (stereo not given)
inactive: HCT-15 colon 94.9% | HT29 colon 104% | SNB-75 CNS 91.5% | SNB-19 CNS 89.9% | U251 CNS 98.1% | PC-3 prostate 96.9% | SK-MEL-5 melanoma 100% | UACC-62 melanoma 68.4% | LOX IMVI melanoma 97% | SK-MEL-28 melanoma 101% | EKVX NSCLC 97.2% | SN12C renal 99.4% | UO-31 renal 87.9% | TK-10 renal 108% | ACHN renal 96.1% | CAKI-1 renal 75.9% | CCRF-CEM leukemia 106% | MOLT-4 leukemia 121%

COc1cc(-c2nn(C(C)(C)C)cc2-c2ccnc(NCCCNS(=O)(=O)c3cccc(F)c3)n2)ccc1Cl
inactive: HCT-15 colon 63.7% | HT29 colon 65.1% | SNB-75 CNS 46.2% | SNB-19 CNS 93.4% | U251 CNS 88.3% | PC-3 prostate 51.3% | SK-MEL-5 melanoma 81.8% | UACC-62 melanoma 69.2% | LOX IMVI melanoma 67.2% | SK-MEL-28 melanoma 91.6% | EKVX NSCLC 40.6% | SN12C renal 58.6% | UO-31 renal 42.9% | TK-10 renal 68.2% | ACHN renal 83.4% | CAKI-1 renal 25.7% | A498 renal 34.4% | MOLT-4 leukemia 44%

COc1ccc([C@H]2c3[nH]c4ccccc4c3C[C@H]3C(=O)N(C4CCN(Cc5c(Cl)cccc5Cl)CC4)CC(=O)N23)c(OC)c1
inactive: HCT-15 colon 92.4% | HT29 colon 103% | SNB-75 CNS 99.3% | SNB-19 CNS 95.5% | U251 CNS 95.8% | PC-3 prostate 72.7% | SK-MEL-5 melanoma 95.7% | UACC-62 melanoma 84.1% | LOX IMVI melanoma 98.6% | SK-MEL-28 melanoma 101% | EKVX NSCLC 86.2% | SN12C renal 91% | UO-31 renal 53.7% | TK-10 renal 110% | ACHN renal 86.8% | CAKI-1 renal 73.4% | A498 renal 128% | CCRF-CEM leukemia 94.6% | MOLT-4 leukemia 86.2%

Nc1nc(-c2cccc([N+](=O)[O-])c2)c(N=Nc2cccc([N+](=O)[O-])c2)s1
inactive: HCT-15 colon 62% | HT29 colon 94.2% | SNB-19 CNS 20.9% | PC-3 prostate 74.7% | SK-MEL-5 melanoma 63.9% | UACC-62 melanoma 54.7% | LOX IMVI melanoma 13.4% | SK-MEL-28 melanoma 61.3% | EKVX NSCLC 78.1% | SN12C renal 22.5% | UO-31 renal 13.5% | ACHN renal 11.5% | CAKI-1 renal 34.5% | CCRF-CEM leukemia 95.2% | MOLT-4 leukemia 112%
active: SNB-75 CNS -8.63% | U251 CNS -43% | TK-10 renal 7.2%

Cc1ccc(CSc2nc(-c3ccc(Cl)cc3)c(C#N)c(N3CCOCC3)n2)cc1
inactive: HCT-15 colon 95.9% | HT29 colon 91.2% | SNB-75 CNS 108% | SNB-19 CNS 95.4% | U251 CNS 96.7% | PC-3 prostate 80.3% | SK-MEL-5 melanoma 96.5% | UACC-62 melanoma 73.1% | LOX IMVI melanoma 96.6% | SK-MEL-28 melanoma 93.8% | EKVX NSCLC 95.1% | SN12C renal 98.1% | UO-31 renal 86.1% | TK-10 renal 105% | ACHN renal 98.9% | CAKI-1 renal 76.4% | MOLT-4 leukemia 85%
active: CCRF-CEM leukemia 1.17%

CCOC(=O)c1c(Nc2ccccc2)nn2c(-c3ccc(OC)cc3)ccnc12
inactive: HCT-15 colon 48.6% | HT29 colon 74.9% | SNB-75 CNS 82.7% | SNB-19 CNS 109% | U251 CNS 89.2% | PC-3 prostate 99.2% | SK-MEL-5 melanoma 71.3% | UACC-62 melanoma 95.1% | LOX IMVI melanoma 80.3% | SK-MEL-28 melanoma 89.9% | EKVX NSCLC 99.6% | SN12C renal 93.5% | UO-31 renal 85.7% | TK-10 renal 100% | ACHN renal 83.8% | CAKI-1 renal 78% | CCRF-CEM leukemia 74.1% | MOLT-4 leukemia 82.5%

CN1CCN(c2nc(-c3csc(-c4ccccc4)n3)cc3ccccc23)CC1
inactive: SNB-75 CNS 70.5% | SNB-19 CNS 66.1% | U251 CNS 36.7% | PC-3 prostate 28.9% | SK-MEL-5 melanoma 58.7% | EKVX NSCLC 63.5% | SN12C renal 50.2% | UO-31 renal 43.6% | TK-10 renal 73.3% | ACHN renal 16.1% | CAKI-1 renal 21.2% | CCRF-CEM leukemia 14.2%
active: HCT-15 colon -48.6% | HT29 colon -52% | UACC-62 melanoma -38.4% | LOX IMVI melanoma -80.7% | SK-MEL-28 melanoma -25.2% | MOLT-4 leukemia 4.08%

Cc1cccc(/C=C/C(=O)Nc2ncc(Cc3cccc(C)c3)s2)c1
inactive: HCT-15 colon 17.5% | SNB-19 CNS 47.2% | U251 CNS 22.1% | PC-3 prostate 13% | UACC-62 melanoma 14.8% | LOX IMVI melanoma 23.3% | SK-MEL-28 melanoma 49.8% | EKVX NSCLC 36.8% | SN12C renal 38.5% | UO-31 renal 35.4% | TK-10 renal 54.6% | ACHN renal 42.1% | CAKI-1 renal 25.3% | MOLT-4 leukemia 22%
active: HT29 colon 2.82% | SNB-75 CNS 8.11% | SK-MEL-5 melanoma -19% | CCRF-CEM leukemia 9.99%

O=S(=O)(NC1c2ccccc2C[C@H]1O)c1ccc(Cl)cc1Cl (stereo not given in full)
inactive: HCT-15 colon 94.6% | HT29 colon 109% | SNB-75 CNS 86.4% | SNB-19 CNS 96.3% | U251 CNS 98.7% | PC-3 prostate 84.1% | SK-MEL-5 melanoma 99.4% | UACC-62 melanoma 74.9% | LOX IMVI melanoma 93.3% | SK-MEL-28 melanoma 102% | EKVX NSCLC 98.8% | SN12C renal 96.8% | UO-31 renal 68.7% | TK-10 renal 119% | ACHN renal 96.2% | CAKI-1 renal 82.4% | A498 renal 103% | CCRF-CEM leukemia 105% | MOLT-4 leukemia 105%

COc1ccc(-n2c(SCc3n[nH]c(=S)o3)nc3ccc(Cl)cc3c2=O)cc1
inactive: HCT-15 colon 93.6% | HT29 colon 105% | SNB-75 CNS 95.5% | SNB-19 CNS 92.9% | U251 CNS 104% | PC-3 prostate 101% | SK-MEL-5 melanoma 93.5% | UACC-62 melanoma 92% | LOX IMVI melanoma 101% | SK-MEL-28 melanoma 95.1% | EKVX NSCLC 98.7% | SN12C renal 92% | UO-31 renal 93.7% | TK-10 renal 105% | ACHN renal 97% | CAKI-1 renal 85.5% | CCRF-CEM leukemia 98.7% | MOLT-4 leukemia 111%

Nc1nc(-c2cccc([N+](=O)[O-])c2)c(N=Nc2ccc([N+](=O)[O-])cc2Cl)s1
inactive: HT29 colon 10.7% | SNB-19 CNS 17% | U251 CNS 10.3% | LOX IMVI melanoma 14.1% | SK-MEL-28 melanoma 22.8% | UO-31 renal 10.5% | TK-10 renal 22.7% | CCRF-CEM leukemia 13%
active: HCT-15 colon 3.38% | SNB-75 CNS -1.14% | PC-3 prostate 5.14% | SK-MEL-5 melanoma -76.6% | UACC-62 melanoma 1.4% | EKVX NSCLC 6.7% | SN12C renal 5.24% | ACHN renal 7.06% | CAKI-1 renal 4.29% | MOLT-4 leukemia 7.78%

CCO/C=N/C1=C(C#N)C(c2ccc(OC)cc2)c2sc3c(CC)cccc3c2O1 (stereo not given)
active: SNB-75 CNS -0.25% | A498 renal 6.97%
inactive: HCT-15 colon 22.4% | HT29 colon 13.1% | SNB-19 CNS 37.8% | U251 CNS 27.3% | PC-3 prostate 26.9% | SK-MEL-5 melanoma 17.6% | UACC-62 melanoma 27.6% | LOX IMVI melanoma 26% | SK-MEL-28 melanoma 67.2% | EKVX NSCLC 47.5% | SN12C renal 43.6% | UO-31 renal 48.1% | TK-10 renal 69.3% | ACHN renal 46.8% | CAKI-1 renal 50% | CCRF-CEM leukemia 22.4% | MOLT-4 leukemia 26.8%

CCC(NC(c1cc2cccc3ccc4cccc1c4c32)c1nnnn1C(C)(C)C)C1CCCCC1 (stereo not given)
active: SK-MEL-5 melanoma 6.39%
inactive: HCT-15 colon 38.4% | HT29 colon 69.4% | SNB-75 CNS 75.6% | SNB-19 CNS 68.9% | U251 CNS 53.8% | PC-3 prostate 45.8% | UACC-62 melanoma 49.6% | LOX IMVI melanoma 47.6% | SK-MEL-28 melanoma 80.3% | EKVX NSCLC 92.1% | SN12C renal 80.8% | UO-31 renal 72.1% | TK-10 renal 80.6% | ACHN renal 54.5% | CAKI-1 renal 63.1% | CCRF-CEM leukemia 58.1% | MOLT-4 leukemia 47.2%

O=C(Cn1c(-c2ccccc2)nc2cc(Cl)c(Cl)cc21)N=Nc1c(O)[nH]c2ccc(Cl)cc12
inactive: HCT-15 colon 68.7% | HT29 colon 51.4% | SNB-75 CNS 101% | SNB-19 CNS 87.8% | U251 CNS 93.8% | PC-3 prostate 70.8% | SK-MEL-5 melanoma 79.5% | UACC-62 melanoma 71.7% | LOX IMVI melanoma 72.2% | SK-MEL-28 melanoma 66.4% | EKVX NSCLC 75.5% | SN12C renal 89.8% | UO-31 renal 73.7% | TK-10 renal 104% | ACHN renal 74.3% | CAKI-1 renal 70.2% | MOLT-4 leukemia 72.3%
active: CCRF-CEM leukemia -8.19%

CC(O)c1cc2ccccc2c(=O)o1 (stereo not given)
inactive: HCT-15 colon 103% | HT29 colon 105% | SNB-75 CNS 110% | SNB-19 CNS 99.6% | U251 CNS 103% | PC-3 prostate 95.2% | SK-MEL-5 melanoma 97% | UACC-62 melanoma 97.9% | LOX IMVI melanoma 97.3% | SK-MEL-28 melanoma 101% | EKVX NSCLC 102% | SN12C renal 101% | UO-31 renal 89.9% | TK-10 renal 105% | ACHN renal 102% | CAKI-1 renal 91.5% | MOLT-4 leukemia 107%
active: CCRF-CEM leukemia 1.19%

CCn1c(SCC(=O)Nc2cccc(C(=O)/C=C/c3ccc(C)cc3)c2)nc2ccccc2c1=O
inactive: HCT-15 colon 49.2% | HT29 colon 65.8% | SNB-75 CNS 93.3% | SNB-19 CNS 81.2% | U251 CNS 80.1% | PC-3 prostate 60.7% | SK-MEL-5 melanoma 90% | UACC-62 melanoma 70.1% | LOX IMVI melanoma 37.6% | SK-MEL-28 melanoma 95.8% | EKVX NSCLC 98.8% | SN12C renal 88% | UO-31 renal 58.9% | TK-10 renal 120% | ACHN renal 92.2% | CAKI-1 renal 80.2% | A498 renal 94.2% | CCRF-CEM leukemia 67.4% | MOLT-4 leukemia 88%

CNC(=O)c1cc(Oc2ccc3nc(NC(=O)c4ccc(N5CCOCC5)c(C(F)(F)F)c4)sc3c2)ccn1
inactive: HCT-15 colon 51.5% | HT29 colon 48.5% | SNB-75 CNS 96.2% | SNB-19 CNS 86.6% | U251 CNS 65.6% | PC-3 prostate 59% | SK-MEL-5 melanoma 28.8% | UACC-62 melanoma 47.7% | LOX IMVI melanoma 76.3% | SK-MEL-28 melanoma 86.1% | EKVX NSCLC 78.7% | SN12C renal 90.4% | UO-31 renal 54.7% | TK-10 renal 127% | ACHN renal 91.5% | CAKI-1 renal 87.2% | CCRF-CEM leukemia 75.6% | MOLT-4 leukemia 75.8%
